Values without a mark were called inactive. Activity calls are given as the source filed them.

This experiment is described as follows: basal S. cerevisiae growth modulation, no modifier, primary screen, OD600, strain BY4716, 24 h, basal condition (AID 1173). The note with it: OD600, 24 h, higher = more signal, called active from +8 up or from −8 down.
Consider `O=C(O)[C@@H]1[C@@H]2C(=O)N(c3ccccc3)C(=O)[C@@H]2C[C@@H]1Sc1ccccc1`, for which the z-score is 0.308.

Take `CCOC(=O)C1=CC[C@@H](c2ccccc2F)N(S(=O)(=O)c2ccc(C)cc2)[C@H]1c1ccccc1`: the z-score was 0.837.

For `C=CCN1Cc2ccccc2[C@@H]2OC(c3ccc(OCCCO)cc3)=N[C@]2(CC=C)C1=O`, the z-score was -1.94.

For `O=C(NCCN1CCOCC1)[C@@H]1c2ccccc2C(=O)N(C2Cc3ccccc3C2)[C@H]1c1ccc(CO)cc1`, the z-score is -0.633.

As for `C=CCC(OC(C)=O)[C@@H]1[C@@H](N(Cc2cccc3ccccc23)C(=O)Cc2ccc(OC)cc2)c2cc(OCCCO)ccc2N1C(=O)c1ccc(-c2ccccc2)cc1` (stereo partly drawn), the z-score was 0.376.

With `CC(C)[Si](C#CCCCC#N)(O[C@H](c1ccccc1)c1cn(Cc2ccccc2)nn1)C(C)C`, the z-score is -6.51.

With `NCCCCCCNC(=O)[C@@H]1C[C@@H]2C(=O)N[C@@H](CCCCN)C(=O)N2[C@@H]1c1ccc(O)cc1`, the z-score is 0.243.

`CCN(CC)c1ccc(N2CC=CC34O[C@@H]5/C=C\CCCOC(=O)C5[C@H]3C(=O)N(C(C)CO)[C@@H]4C2=O)cc1` (stereo partly drawn): the z-score was -0.566.

As to `CC(C)N1C(=O)C[C@@](C(=O)O)(c2ccc([N+](=O)[O-])cc2)[C@H]1c1ccc(CO)cc1`, the z-score is -0.717.

Take `CN(C)C(=O)[C@@]1(Cc2ccccc2)N=C(c2ccc(OCCCO)cc2)O[C@H]1c1ccccc1`: the z-score was -1.92.

`Cc1ccc(S[C@]2(C(=O)NC(C)C)CC(=O)N(Cc3cc(C(F)(F)F)cc(C(F)(F)F)c3)[C@@H]2c2ccc(CO)cc2)cc1`: the z-score was -1.33.

On to `COCC(=C=CC[C@H](O)c1ccc(CO)o1)CCO`, for which the z-score is -1.63.

As to `CCCCCN1CC=CC23O[C@@H]4/C=C\CCCOC(=O)C4[C@H]2C(=O)N(C(C)CO)[C@@H]3C1=O` (stereo partly drawn), the z-score is 0.102.

Take `COc1ccc([Si](C)(C)[C@@H]2[C@@H](CCO)O[C@]3(C(=O)N(Cc4cccc(NC(=O)[C@H](C)O)c4)c4ccccc43)[C@H]2C)cc1`: the z-score is 0.728.

For the molecule `Cc1ccc(S[C@]2(C(=O)NCc3ccccc3)CC(=O)N(C3CCCCC3)[C@@H]2c2ccc(CO)cc2I)cc1`, the z-score is -0.799.

In the case of `CC(C)c1ccc(NN2C(C(O)c3ccc(F)cc3)C=CC3C(=O)N(c4ccccc4)C(=O)C32)cc1` (stereo not drawn), the z-score was -2.21.

As for `COC(=O)[C@@]1(Cc2ccccc2)[C@H]2c3cc(C(=O)N4CCCC4)n(CCc4ccccn4)c3C[C@H]2CN1C(=O)c1ccccc1`, the z-score is 1.3.

As for `CCCN1C(=O)[C@]2(Cc3ccccc31)N=C(c1ccc(OCCCO)cc1)O[C@@H]2c1ccccc1`, the z-score is -1.72.

`O=C1[C@H]2C=C(I)[C@H](C[C@@H]2OCCOCCO)[C@@]12CO2`: the z-score was -0.28.

Consider `CCCCCCc1nc(Cc2cc(OC)c(OC)c(OC)c2)cc2c1[Si](C(C)C)(C(C)C)OC2`, for which the z-score is 0.273.

Regarding `COC(=O)C(CC#Cc1ccc2c(c1)[C@]1(C(=O)N2)[C@H](c2ccc(O)cc2)N2[C@H](c3ccccc3)[C@H](c3ccccc3)OC(=O)[C@H]2[C@@H]1C(=O)NC[C@H](O)c1ccccc1)C(=O)OC`, the z-score is 0.677.

For the molecule `COCCOC(=O)N1C(=O)[C@@]2(c3cc(C#CC4=CCCCC4)ccc31)[C@H](c1ccccc1OCCO)N1[C@H](c3ccccc3)[C@H](c3ccccc3)OC(=O)[C@H]1[C@@H]2C(=O)N1CCN(c2ncccn2)CC1`, the z-score was 0.456.

As to `O[C@@H](Cc1ccccc1)[C@@H](/C=C/C1CC1)N(CC#Cc1ccccc1)Cc1ccccc1Br`, the z-score is 0.365.

In the case of `COc1cc2c(cc1O)C=[N+](Cc1sc3ccccc3c1Cl)CC2`, the z-score was -1.04.

For `COc1ccc(C#Cc2ccc3c(c2)[C@]2(C(=O)N3)[C@H](C(=O)O)[C@H]3C(=O)O[C@H](c4ccccc4)[C@H](c4ccccc4)N3[C@@H]2c2ccc(O)cc2)cc1`, the z-score is -1.07.

In the case of `Cn1cccc1C(O)C1C=CC2C(=O)N(c3ccccc3)C(=O)C2N1Nc1ccccc1` (stereo not drawn), the z-score is 0.917.

As to `Cc1ccc(F)cc1S(=O)(=O)N[C@@H]1CCN(Cc2ccc(Br)cc2)C1`, the z-score was -11.9 (active).

Turning to `CC1CC/C=C\[C@H]2OC34C=CCN(Cc5ccccc5)C(=O)[C@H]3N(C(CO)C(C)C)C(=O)[C@@H]4C2C(=O)O1` (stereo partly drawn), the z-score is 0.325.
